± gives the standard deviation of the averaged measurements. Over roughly 33,000 sequences, “E-score (rank enrichment, -0.5 to 0.5)” has its median near -0.0075; the highest 2% begin near 0.23. This excerpt belongs to a sample that is enriched for the highest values.
tested on: WT Max(13-93) synthetic (M65Nle); assay: PBM 8-mer E-score (E-score (rank enrichment, -0.5 to 0.5)); higher = stronger preferential binding
Procedure: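 Protein binding microarray (universal PBM chip covering all 10-mers in fixed probe flanks) with chemically synthesized human Max(13-93) bHLH-LZ analogs (not full-length Max) bearing noncanonical residues (hArg, Tha, Aib, Nle at 65) and aromatic Cys staples. Read-out per 8-mer (and its reverse complement): E-score (rank-based enrichment, -0.5 to 0.5) and Z-score of median probe intensity.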

Sequence	PBM 8-mer E-score
AGGATCTG	-0.1 ± 0.11
GACGTGAA	-0.138 ± 0.057
TGAAGTAA	0.119 ± 0.0048
GCGTGCCC	-0.0787 ± 0.13
ACGTGCTG	0.212 ± 0.025
TGACCCAA	0.106 ± 0.036
CTTGTTGC	0.124 ± 0.046
CAAAAAGC	-0.0124 ± 0.093
CAAAATGA	0.287 ± 0.014
AAACACGA	0.19 ± 0.11
GTTAGAGA	-0.0703 ± 0.011
AATAATGT	0.173 ± 0.097
AAGGCAAG	0.149 ± 0.045
CATGCTCG	0.188 ± 0.038
TAACTATA	0.259 ± 0.13
CGTGCACG	0.293 ± 0.049
ATAGACAA	0.1094 ± 0.00018
ATATGGTC	0.164 ± 0.09
ATTGCTTA	0.0363 ± 0.041
ACAACACA	0.23 ± 0.091
CCGTGTCG	-0.151 ± 0.011
ATATTATC	0.138 ± 0.011
ACGTAACT	-0.0612 ± 0.056
CGCGCCCA	0.0179 ± 0.03

Sequence	PBM 8-mer E-score
AGCATGTA	0.238 ± 0.019
AACGTACG	0.157 ± 0.067
CACAATAC	0.204 ± 0.018
CAAATTAC	0.177 ± 0.062
ATGCACAG	0.108 ± 0.0019
CCAATTCA	0.237 ± 0.0091
ATGAAAAA	0.158 ± 0.13
AACATACA	0.26 ± 0.062
CCCATGGG	-0.0583 ± 0.12
ATTGTGCC	0.174 ± 0.071
ATTGTCTA	0.26 ± 0.005
AAACGCGT	0.0714 ± 0.1
CCTCGACC	-0.128 ± 0.09
TCGGTAGA	-0.128 ± 0.0077
ATTTCTAC	0.247 ± 0.043
CAAACAGC	0.244 ± 0.0038
ATGGTTTA	0.161 ± 0.047
GACATACA	0.162 ± 0.037
CACATACG	0.0417 ± 0.11
ACCTCCCA	0.00978 ± 0.14
GACAGTAC	0.0423 ± 0.12
AGAGCTAG	-0.0196 ± 0.051
AACATAAC	0.247 ± 0.07
ATTTGTTC	0.241 ± 0.11

Sequence	PBM 8-mer E-score
AAAAATAT	0.256 ± 0.017
CTTGCAGC	-0.155 ± 0.06
CCTTTGCG	0.00668 ± 0.0019
CAGGTTCC	-0.228 ± 0.077
GTACACGA	0.246 ± 0.037
CACACGTC	0.0446 ± 0.022
AGCATTTA	-0.11 ± 0.038
ATGCAACG	0.0584 ± 0.039
CACATGAG	0.0368 ± 0.07
CAATAACA	0.193 ± 0.046
ACATGTTC	0.246 ± 0.016
CGATATAG	-0.0681 ± 0.07
AGGTGTTA	0.0454 ± 0.019
GACAACGC	0.1 ± 0.061
AAGGTGCT	0.0391 ± 0.026
GAGCTTGA	-0.165 ± 0.014
ACGTGATC	0.365 ± 0.03
AGATGTGC	0.0526 ± 0.076
AAGCAGGC	-0.0736 ± 0.011
GCAGTGAA	0.0345 ± 0.11
AGTCAGTA	0.0494 ± 0.052
GATCAACA	-0.0789 ± 0.16
ACGCACGT	0.314 ± 0.041
CAAACAGG	0.0276 ± 0.019

Sequence	PBM 8-mer E-score
ATTAATAG	0.263 ± 0.1
TCCGGTCA	-0.19 ± 0.054
ATAGAAAA	0.134 ± 0.016
AGCCTAGG	-0.0541 ± 0.089
CTGTAAAA	0.0812 ± 0.032
CCATTTTA	0.0902 ± 0.15
TATGCATA	0.181 ± 0.037
CATGTGTC	0.216 ± 0.053
CTGGATAA	-0.0145 ± 0.043
ATCCCTAC	0.0174 ± 0.027
AACATGCT	0.242 ± 0.035
CACGCGAG	0.0779 ± 0.018
ATCATTGC	0.0872 ± 0.064
AAACGTGG	0.206 ± 0.021
AAGGAGCG	-0.0544 ± 0.078
ACTCGATC	-0.107 ± 0.06
AAGACACC	-0.137 ± 0.085
CATAACAG	0.125 ± 0.021
GACAATTA	-0.0274 ± 0.019
ATAATACC	0.203 ± 0.026
CGCGTGCC	0.124 ± 0.062
CCTCGATA	-0.157 ± 0.014

Source: the supplement of paper PMC12636033
